# Data as given in the supplement of paper PMC10646978.
# ± gives the standard deviation.
# Columns and labels:
# Conditions in all cases: modulator concentration 10 µM
# [1] = system: RAW-Dual (murine macrophage reporter line); assay: NF-kB reporter (SEAP) activity fold change vs agonist alone; higher = enhanced NF-kB activity
# Procedure, shortened: (§1)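 Overnight stimulation with a PRR agonist followed pre-incubation for 1 hour at 37 °C with compound at 10 μM final. This was done in RAW-Dual murine macrophage reporter cells seeded at 50 000 per well in 384-well plates. NF-κB (SEAP, QUANTI-Blue absorbance at 620 nm) and IRF (Lucia luciferase, QUANTI-Luc luminescence) were read from the supernatant. Each reporter's fold change relative to the mean agonist-only control on the same plate was averaged over replicate plates.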
# [2] = system: RAW-Dual (murine macrophage reporter line); assay: IRF reporter (Lucia luciferase) activity fold change vs agonist alone; higher = enhanced IRF activity
# Procedure, shortened: as §1
# [3] = system: RAW-Dual (murine macrophage reporter line); assay: viability score (confluency relative to resting cells, overnight) (fraction); higher = more viable, active = viable (0.7 or more)
# Procedure, shortened: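 In 384-well plates, RAW-Dual macrophages received compound at a final 10 μM overnight. Two confluency masks were then made with IncuCyte software from IncuCyte images of all imaged wells. The viability score is defined as confluency relative to resting cells. Passing the cutoff required both masks to lie above 70% of resting cells.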
# [4] = agonist: CpG ODN 1826 0.5 ug/mL
Compound,"NF-kB reporter [1, 4]",NF-kB reporter ([1]; agonist: LPS 0.1 ug/mL),NF-kB reporter ([1]; agonist: MPLA […]),IRF reporter ([2]; agonist: 3'3'-cGAMP 10 ug/mL),IRF reporter ([2]; agonist: LPS 0.1 ug/mL),IRF reporter ([2]; agonist: MPLA […]),viability score [3]
Cc1cc2ncc3c(n2n1)CCN(C(=O)c1cnoc1C)C3,0.857 ± 0.037,0.964 ± 0.077,1.02 ± 0.055,0.972 ± 0.045,1.11 ± 0.25,1.21 ± 0.43,0.896 (active)
O=S(=O)(NCCOCc1ccccc1)c1ccccc1,1.13 ± 0.093,1.05 ± 0.076,1.04 ± 0.14,1.02 ± 0.068,1.19 ± 0.18,1.27 ± 0.21,0.966 (active)
Cc1cc(C)c(NC(=O)c2ccc(Oc3nccs3)cc2)c(C)c1,0.893 ± 0.039,1.12 ± 0.098,1.22 ± 0.18,0.844 ± 0.048,0.939 ± 0.21,1.06 ± 0.42,1.01 (active)
CCC(=O)Nc1ccc(S(=O)(=O)N2CCC(Oc3ncnc(CC)c3F)C2)c(C)c1 (stereo not drawn),1 ± 0.043,1.06 ± 0.087,1.2 ± 0.083,0.919 ± 0.055,1.24 ± 0.21,1.34 ± 0.4,0.992 (active)
Clc1ccc(CN2CCN(c3ncnc4scc(-c5cccs5)c34)CC2)cc1,0.489 ± 0.028,1.28 ± 0.1,1.25 ± 0.074,1.16 ± 0.072,1.66 ± 0.12,1.51 ± 0.14,0.997 (active)
O=C(c1ccc(C(F)(F)F)nc1)N1CC(n2cc(C3CC3)nn2)C1,0.889 ± 0.073,0.931 ± 0.095,1.13 ± 0.082,1.01 ± 0.071,1.06 ± 0.15,1.08 ± 0.29,0.942 (active)
Cc1ccc(C2(O)C=CC(C)(C(Cl)(Cl)Cl)C=C2)cc1 (stereo not drawn),0.687 ± 0.054,0.974 ± 0.063,1.02 ± 0.067,0.455 ± 0.093,0.989 ± 0.047,0.915 ± 0.14,1 (active)
O=C(Cn1cnc(-c2ccc(Cl)cc2)cc1=O)N1CCOCC1,1.07 ± 0.29,0.924 ± 0.047,0.925 ± 0.07,0.933 ± 0.032,1.09 ± 0.17,1.09 ± 0.21,1 (active)
Br.CCCc1cc(-c2nc(-c3ccc(C)cc3)cs2)ccn1,1.09 ± 0.18,1.24 ± 0.12,1.08 ± 0.15,1.04 ± 0.069,1.3 ± 0.22,1.65 ± 0.32,0.993 (active)
O=C(Nc1ccccc1Cl)c1ccc(OCC2CCCO2)nc1 (stereo not drawn),1.17 ± 0.066,1.06 ± 0.12,0.981 ± 0.026,1.3 ± 0.35,1 ± 0.058,0.976 ± 0.098,0.999 (active)
COC(=O)C1=C(C#N)NC(C)=C(C(=O)OC(C)C)C1c1cccc([N+](=O)[O-])c1 (stereo not drawn),0.832 ± 0.041,1.01 ± 0.097,0.929 ± 0.04,0.978 ± 0.083,1.1 ± 0.068,1.19 ± 0.12,0.968 (active)
CCOc1ccc(CN2CCN(c3cc(C)nc4c5c(C)cc(C)nc5nn34)CC2)cc1,0.944 ± 0.08,1.04 ± 0.077,1.02 ± 0.022,1.05 ± 0.1,1 ± 0.14,0.96 ± 0.26,1 (active)
Cl.O=C(O)/C=C/c1ccc(Cn2ccnc2)cc1,1.43 ± 0.19,1.32 ± 0.25,0.979 ± 0.069,0.909 ± 0.028,1.34 ± 0.23,0.87 ± 0.096,0.988 (active)
Cc1cc(C)c(-c2csc(NC(=O)C=Cc3cccs3)n2)c(C)c1,0.618 ± 0.048,0.873 ± 0.091,1.44 ± 0.066,1.02 ± 0.071,1.12 ± 0.097,1.89 ± 0.17,0.8 (active)
